# An excerpt weighted towards active compounds, which were near 1% of everything screened.
# IP6K1 inh – blocks human inositol hexakisphosphate kinase 1 | 0.81% of 140,000 active | activity change, % (series mostly up to about 58 µM) | AID 1645851 | Q92551 | IP6K1 kinase, ADP-Glo luminescence, 2 h; hits give low values; in the data active = activity change below about -25%
#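 ADP-Glo luminescence measures ADP made by human IP6K1 during a 2 h RT reaction with ATP/IP6 (mix at 1.3 mM/130 uM); top library doses 57.5 and 19.1 uM final.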
# HEK293 viab – reduces viability of HEK-293 SNCA reporter cells | 0.12% of 150,000 active | Potency, µM (doses to about 57.1 µM), for the others: at the top dose activity change, negative = cytotoxicity, usual class: cytotoxic | HEK-293-SNCA-luc viability, GF-AFC fluorescence, 24 h;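 also: potency is read from the fitted curve at half-maximal effect; 0% = DMSO-treated cells and -100% = medium-only wells without cells; nearly all actives have a fitted effect of over 30% in size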
#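 Cytotoxicity counterscreen: after 24 h compound treatment of genome-edited SNCA-luciferase HEK-293 cells, live-cell protease substrate GF-AFC read by fluorescence after 30 min; activity scaled between DMSO (0%) and medium-only (-100%), curves Hill-fitted.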
# SNCA expr inh – reduces expression of the alpha-synuclein gene; Potency, µM (top dose mostly 57.2 µM), without a hit: at the highest dose activity change, negative = inhibition, hits mostly inhibitors; 0.17% of 140,000 active; HEK-293 SNCA-luciferase knock-in, luminescence, 24 h;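 also: potency is read from the fitted curve at half-maximal effect; plate controls were DMSO cells for no effect and cell-free wells for full effect; nearly all actives have a fitted effect of over 45% in size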
# GPT2 inhibitor – inhibitors of human GPT2 alanine aminotransferase; Q8TD30; Potency, µM (titrated, usually from 57.7 µM), for inactives: at the top dose activity change, negative = inhibition, most hits filed as inhibitors; 0.25% of 100,000 active; Recombinant GPT2, coupled pyruvate oxidase/HRP Amplex Red fluorescence; also: potency is read from the fitted curve at half-maximal effect; nearly all actives have a fitted effect of over 60% in size
# Target sequence (Q8TD30 whole entry, looked up): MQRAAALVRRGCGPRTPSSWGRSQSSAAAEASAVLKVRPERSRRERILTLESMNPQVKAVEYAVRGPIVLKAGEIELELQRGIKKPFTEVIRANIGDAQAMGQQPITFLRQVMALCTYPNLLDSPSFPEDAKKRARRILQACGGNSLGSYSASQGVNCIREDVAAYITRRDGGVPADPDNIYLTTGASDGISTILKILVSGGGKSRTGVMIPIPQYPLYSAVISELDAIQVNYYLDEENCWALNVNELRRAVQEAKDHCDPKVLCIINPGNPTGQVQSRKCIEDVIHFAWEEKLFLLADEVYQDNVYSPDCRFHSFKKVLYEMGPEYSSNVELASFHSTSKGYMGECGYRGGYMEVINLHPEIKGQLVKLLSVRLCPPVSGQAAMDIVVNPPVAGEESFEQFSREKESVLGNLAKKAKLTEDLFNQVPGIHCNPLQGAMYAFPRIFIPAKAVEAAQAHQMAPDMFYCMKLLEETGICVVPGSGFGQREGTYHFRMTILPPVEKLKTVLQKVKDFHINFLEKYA
#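 Fluorescence of coupled pyruvate oxidase/HRP/Amplex Red system (50uM Amplex, 30 min, dark) reports pyruvate formed by GPT2. Enzyme reaction: 10ng/uL GPT2, 2mM L-alanine, 250uM a-KG, 30 min room temperature, pH 7.5; 50uM AOA control.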
# IP6K1 inh cnf – human IP6K1 inhibition, confirmatory. shares compounds with IP6K1 inh. recombinant IP6K1 kinase, ADP-Glo luminescence, 2 h. Potency, µM (highest dose often 49 µM), for the others: at the highest dose activity change, negative = inhibition, most hits filed as inhibitors. 13% of 1,200 active. AID 1645852; also: potency is read from the fitted curve at half-maximal effect; nearly all actives have a fitted effect of over 65% in size
# * = called active by the depositor; i = inactive; ? = inconclusive; nt = no result shown; ! = repeats disagree; [ ] = another dose, or the depositor's remark. Unless noted, calls follow the shape of the dose curve; as a rule, active = well fitted curve in the direction sought with a large enough effect; inconclusive = small, poorly fitted or top-dose-only effect, or another doubt; inactive = no such curve, though single readings can be large; an effect the other way counts as inactive or inconclusive. Unless noted, % is scaled to controls: 0 for no effect and ±100 for the full control effect.
SMILES,IP6K1 inh,HEK293 viab,SNCA expr inh,GPT2 inhibitor,IP6K1 inh cnf
Cc1ccc(-c2noc(-c3ccc(N4CCCCC4)c([N+](=O)[O-])c3)n2)cc1,-4.4,-5.8%,-4.2%,nt,nt
CNC(=O)c1cc(C)nc2onc(C3CCCN(C(=O)c4ccc(C)cc4)C3)c12 (centres undefined),12.8,nt,nt,nt,nt
COc1ccc(-c2ccc(C(=O)NCc3cccc(C(F)(F)F)c3)c(Cl)c2)nn1,0.0,nt,nt,nt,nt
O=C(Nc1cccc2ccccc12)O[C@@H]1CO[C@H]2[C@@H]1OC[C@@H]2NC(=S)Nc1ccc(Cl)cc1,1.7,-10.0%,?,i,nt
Cc1ccc(CCNC(=O)CCn2nc(-c3ccc(Cl)cc3)ccc2=O)cc1,-28.1*,-0.9%,21.3%,nt,-6.3%
CC(C)CCN1CC2(CCCN(S(=O)(=O)N3CCOCC3)C2)CCC1=O (centres undefined),-33.4*,-5.8%,16.8%,0.4%[11.5 µM],-11.2%
CCCCCNC(=O)C1CCCN1Cc1ccc(-c2cccc(OC)c2)cc1 (centres undefined),1.5,-6.6%,-26.0%,-21.8%,nt
C#C[C@]1(O)CC[C@H]2[C@@H]3CCc4cc(OC)ccc4[C@H]3CC[C@@]21C,-26.6*,-19.7%[23.9 µM],31.2%[25.6 µM],i,?
COc1ccc(CCC(C)=O)cc1,3.0,37.1%[23.9 µM],13.6%[25.6 µM],i,nt
COc1ccc(CCNc2nc3c(-c4cccc(C)c4)nnn3c3ccccc23)cc1OC,-31.7*,?,14.3%,nt,-4.8%
Cc1ccc(-c2ccc3nnc(CNC(=O)Cc4cccs4)n3n2)cc1C,8.5,0.2%,17.5%,2.5%,41.4%
COC(=O)N(C)Cc1cccc(N2CCN(C(=O)OC(C)(C)C)CC2)c1,3.2,nt,nt,nt,nt
COc1ccc(C)cc1Nc1nc(-c2cccc(Cl)c2)c2c(n1)-c1ccccc1OC2,-14.2,1.2%,20.7%,nt,nt
Cc1ccccc1NC(=O)Cn1ccn2nc3c(c2c1=O)CCCCC3,13.4,-7.5%,3.4%,i,nt
CN1C(=O)N[C@H](Cc2c[nH]c3c(Cl)cccc23)C1=O,nt,nt,nt,nt,-4.9%
CCCN(CCC)CCCNC(=O)Cn1cnc2sc(C)c(S(=O)(=O)N3CCCCC3)c2c1=O,-27.4*,6.0%,1.3%,nt,-5.8%
O=C(NCCN1CCOCC1)c1cn2cc(-c3cccc(C(F)(F)F)c3)sc2n1,16.6,2.8%,?,?,nt
COc1ccc(OCC(O)CN2CCC(=O)N(C3CCCC3)Cc3ccccc32)cc1 (centres undefined),13.5,nt,nt,nt,nt
Cc1ccc(C2=Nc3ccccc3NC(c3ccncc3)=N2)cc1,-29.7*,-19.1%,-15.4%,nt,8.9%
O=C(NCc1ccnc2[nH]ccc12)c1ccccc1,1.5,-1.0%[87.6 µM],74.5%[87.6 µM],i,nt
Cc1ccsc1/C=C/C1=NCCCN1C,-33.3*,-2.7%[23.9 µM],-10.4%[25.6 µM],?,-1.4%
C[C@@H]1CN(c2cc(C3CC(O)C3)ncn2)C[C@H](C)O1 (some centres undefined),-30.7*,-3.3%,3.0%,-29.4%[11.5 µM],-1.1%
COc1cccc(C(=O)N2CCC3(CC2)CC(c2cccc(C(F)(F)F)c2)=NO3)c1,5.9,nt,nt,nt,nt
O=C(c1cc(O)c(O)c(O)c1)c1ccc(O)c(O)c1O,-66.7*,-4.6%[23.9 µM],-42.8%[25.6 µM],?,-27.2%
COc1ccc(C(=O)Nc2ccc(-c3cc4ccccc4oc3=O)c(C)c2)cc1Br,-28.2*,7.0%,38.4%,nt,?
SMILES,IP6K1 inh,HEK293 viab,SNCA expr inh,GPT2 inhibitor,IP6K1 inh cnf
Cn1ncc2c(C(=O)Nc3cccc(C(F)(F)F)c3)cc(-c3ccccc3F)nc21,17.8,nt,nt,nt,nt
O=C1c2ccccc2C(=O)c2c1ccc(O)c2O,-26.9*,-1.8%[23.9 µM],-23.9%[25.6 µM],?,3.66µM*
Cn1c(=O)n([C@H]2CCN(C(=O)c3ccco3)C2)c2ncccc21,-11.3,10.4%,-2.5%,?,nt
CC(C)c1ccc(NC(=O)c2ccc(=O)n(Cc3ccccc3)c2)cc1,-28.0*,-22.8%,5.0%,nt,-24.8%
CCN1C(C(=O)c2ccccc2)=C(OC(=O)COc2ccccc2)c2ccccc2S1(=O)=O,-29.2*,?,?,nt,?
Cn1ncc2c(C(=O)Nc3ccnc(Cl)c3)cc(-c3ccc(C(F)(F)F)cc3)nc21,-10.5,nt,nt,nt,nt
COc1ccccc1-c1cc2c(nc1-c1ccccc1)nc(C(=O)NC1CCN(C)CC1)n2C,5.5,?,-5.8%,0.6%,nt

# Screening results: PubChem, National Center for Advancing Translational Sciences (NCATS)
